# Screening data: PubChem BioAssay, National Center for Advancing Translational Sciences (NCATS)
# HTT aggregate: inhibitors of mutant huntingtin aggregate formation in PC12 cells; PC12 HttQ103-GFP aggregates, Acumen cytometry, 40 h; Potency, µM (top dose mostly 46.1 µM), for the others: top-dose activity change, negative = inhibition, hits mostly inhibitors; 220,000 tested, 1.1% active; note: % is set by controls: 0 for no effect and ±100 for the full control effect; nearly all actives have a fitted effect of over 60% in size
#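 PC12 cells with ecdysone-inducible HTT exon1 Q103-GFP, induced by 100 nM tebufenozide, given compounds in a concentration series. GFP aggregates (1–25 um, 6 SD above background) counted in lysates by laser-scanning cytometry, 488 nm excitation.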
# NPSR antag: blocks cAMP signaling of the human neuropeptide S receptor; CHO-NPSR cells, cAMP TR-FRET, antagonist mode; Potency, µM (doses to about 38.3 µM), without a hit: top-dose activity change, negative = inhibition, hits mostly inhibitors; 220,000 tested, 1% active; AID 1461; note: % is set by controls: 0 for no effect and ±100 for the full control effect; nearly all actives have a fitted effect of over 50% in size
# Target sequence (Q6W5P4 whole entry, looked up): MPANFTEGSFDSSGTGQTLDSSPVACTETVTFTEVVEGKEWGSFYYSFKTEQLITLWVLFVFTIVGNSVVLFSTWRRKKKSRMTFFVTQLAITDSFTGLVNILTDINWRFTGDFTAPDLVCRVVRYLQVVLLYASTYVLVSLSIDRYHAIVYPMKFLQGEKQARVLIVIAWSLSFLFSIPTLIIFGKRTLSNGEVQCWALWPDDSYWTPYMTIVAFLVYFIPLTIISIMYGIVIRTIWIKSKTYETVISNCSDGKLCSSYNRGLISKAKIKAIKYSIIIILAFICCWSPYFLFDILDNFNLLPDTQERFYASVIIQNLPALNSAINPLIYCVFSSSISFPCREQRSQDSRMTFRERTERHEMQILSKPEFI
# ERK EGF block: inhibitors of EGF-stimulated ERK signaling pathway; HEK293-V1b, EGF-stimulated phospho-ERK AlphaScreen; Potency, µM (titrated, usually from 11.5 µM), inactives show top-dose activity change, negative = inhibition, actives largely listed as inhibitors; 130,000 tested, 0.41% active;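 note: plate controls were stimulated vehicle wells for no effect and unstimulated vehicle basal for full effect; nearly all actives have a fitted effect of over 55% in size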
#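 HEK293 cells stably expressing V1b receptor, serum-reduced (1% FBS) overnight, pretreated 30 min with compound, then stimulated 5 min with 25 nM EGF; phospho-ERK detected by AlphaScreen SureFire. AC50 from Hill fits, normalized to DMSO and EGF.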
# IMPase Li cell: cell-permeable IMPase inhibitors with lithium potentiation | CHO-M1 cells, IP1 TR-FRET (IP-One), carbachol + lithium | Potency, µM (doses to about 59.4 µM), for the others: top-dose activity, negative = IMPase inhibition, hits mostly inhibitors | 210,000 tested, 0.35% active | AID 1457;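 note: IP1 builds up when IMPase is blocked and the TR-FRET signal falls; plate controls were basal vehicle for no effect and high inhibitor control for full effect; nearly all actives have a fitted effect of over 50% in size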
#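 Concentration–response in CHO-M1 cells, lithium-potentiated; 30 min at 37C. IP1 detected by competitive TR-FRET after 10 min lysis at RT. Hill-fitted AC50.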
# HTT cytoprotect: Huntington cell model cytoprotection by ATP luminescence; PC12 HTT-Q103 induced, cytoprotection, ATP luminescence, 40 h; Potency, µM (doses to about 56.4 µM), for inactives: cytoprotection (ATP increase), actives largely listed as activators; 230,000 tested, 0.14% active; note: % of control where 0% means no effect; nearly all actives have a fitted effect of over 45% in size
#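 Compounds were screened for protection of PC12 cells against cell death after tebufenozide induction (100 nM final) of mutant Huntingtin exon 1 (Q103) fused to GFP.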
# Active calls of the source: *; ? = inconclusive; nt = no result given; ! = a repeat was not active; [ ] = remark or other dose. A selection: hits, their analogues and other compounds. The true share with any hit is near 1.9%. Calls come from the whole dose curve; as a rule, active = well fitted curve in the direction sought with a large enough effect; inconclusive = small, poorly fitted or top-dose-only effect, or another doubt; inactive = no such curve, though single readings can be large; an effect the other way counts as inactive or inconclusive. Potency is the fitted concentration of half-maximal effect.
SMILES,HTT aggregate,NPSR antag,ERK EGF block,IMPase Li cell,HTT cytoprotect
CCc1c(O)c2c(c(O)c1C(C)=O)C(=O)c1c(cc(O)c(C(=O)O)c1C(=O)O)C2=O,nt,nt,nt,-9%,-20%[10 µM]
O=C(CN1CCOCC1)n1c2c(c3ccccc31)CCCC2,-3%,-9%,7%,-11%,6%
c1nc2sc3c(c2c2nnnn12)CCCC3,10µM*,3%[46.1 µM],nt,14%[38.3 µM],6%[1.9 µM]
CCCCCCOC(=O)C(C#N)c1nc2ccccc2nc1N1CCCCC1 (centres undefined),-20%,10µM*,nt,44%[38.3 µM],-6%
CCOC(=O)C1=C(N)Oc2cc(O)ccc2C1c1ccc([N+](=O)[O-])cc1 (centres undefined),-3%[9.22 µM],?,18µM*,21%,4%[10 µM]
Cc1ccc2cccc(OC(=O)/C=C\c3ccccc3)c2n1,10%[9.22 µM],3%,9%,9%,3.2µM*
O=c1[nH]c(=O)n([C@H]2C[C@H](O)[C@@H](CO)O2)cc1Br,38%,-3%[46.1 µM],-7%,5%,3.5µM*!
Cc1cc(O)c(C(C)(C)C)cc1Sc1cc(C(C)(C)C)c(O)cc1C,nt,nt,nt,-5%,-235%
Cc1cc(C(=O)N2CCN(C(c3ccccc3)c3ccccc3)CC2)no1,-2%,-18%[46.1 µM],nt,10%,-4%[10 µM]
Cc1ccc(Cl)cc1N1CCN(Cc2cc3c(cc2O)CCC3)CC1,-15%,10µM*,nt,44%[38.3 µM],-25%
CC(C=O)Cc1ccc(C(C)(C)C)cc1 (centres undefined),nt,nt,nt,-3%,-12%
CCOc1c(Br)ccc2c1sc1nc[nH]c(=O)c12,11µM*,20%[46.1 µM],nt,nt,11%[10 µM]
COc1ccc(-c2nc(-c3cccs3)c(-c3cccs3)[nH]2)cc1O,-32%,10µM*,nt,9%[38.3 µM],-51%
COc1ccc(-c2nnc(NC(=O)C(C)C)s2)c(OC)c1,-7%,12%[46.1 µM],nt,13µM*,-28%
NC(=O)COC(=O)CCSc1ccc(Cl)cc1,?,9%,2%,-2%,14µM*
CCOc1cc(-c2nc(-c3ccccc3)c(-c3cc([N+](=O)[O-])ccc3C)[nH]2)ccc1O,?,?,nt,10%[38.3 µM],-87%
CCC(C)(C)n1nnnc1C(c1ccc2ncccc2c1)N1CCN(Cc2ccc3c(c2)OCO3)CC1 (centres undefined),2%,7.9µM*,nt,14%[38.3 µM],2%
CC(C)C1=CC2=CC[C@H]3[C@@](C)(CCC[C@]3(C)C(=O)O)[C@@H]2CC1,nt,nt,nt,nt,5%
O=C(COC(=O)c1ccc(Cl)c(S(=O)(=O)N2CCc3ccccc3C2)c1)Nc1ncc(Cl)cc1Cl,-4%,-5%,1%,-4%,13%[10 µM]
COc1cc(/C=C/c2cc(C(=O)O)c3ccccc3n2)cc(OC)c1O,7%,-17%,32µM*,23%,-3%[10 µM]
C=C1CCC(=O)C(C)CCC2C1CC2(C)C (centres undefined),nt,nt,24%,-1%,nt
C=CCSc1nnc(NC(=O)CSc2nc(CCC)cc(=O)[nH]2)s1,11µM*,-13%[46.1 µM],nt,44%[38.3 µM],20%[10 µM]
Cn1c(NCc2ccccc2O)nc2ccccc21,-4%,-5%[46.1 µM],nt,1%[38.3 µM],-13%
CN1CCN(c2ncc3ncc(=O)n(C[C@H]4CCCO4)c3n2)CC1,nt,nt,nt,-5%,14%
O=C1/C(=C/c2ccc(O)c([N+](=O)[O-])c2)SC(=S)N1Cc1ccccc1,?,-44%,?,11%,nt
NCCCCC(N)C(=O)NC(Cc1ccc(O)cc1)C(=O)NC(CCCCN)C(=O)O (centres undefined),nt,nt,18%,-6%,nt
CN(c1ccc(OCC(=O)OCC(=O)Nc2ccc(Br)cc2)cc1)S(=O)(=O)c1cccs1,3%,13%,7%,-1%,?
